Consider five molecules from PubChem BioAssay.

Calls of active or inactive are those of the source.

Assay [1] relates to Plasmodium falciparum Sir2 (PF13_0152, Sir2A). In words: Plasmodium falciparum Sir2A binding compounds – biochemical, small-molecule microarray, 635 nm fluorescence, primary screen (AID 1098).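 Note: score merges spot fluorescence intensity with its signal-to-noise ratio.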 As to conditions: fluorescence 635 nm, higher = more signal.
A short description of assay [2]: probe aDKK1 binding to arrayed compounds – biochemical, biotinylated probe, 635/667 nm fluorescence, primary screen (AID 1099).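 Note: score merges 667nm spot fluorescence with signal to noise across triplicate slides.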 As to conditions: small-molecule microarray, higher = more signal.
A short description of assay [3]: probe aCHRDL2 binding to arrayed compounds – biochemical, biotinylated probe, 635/667 nm fluorescence, primary screen (AID 1100). Particulars: small-molecule microarray, higher = more signal.
Assay [4] can be described thus: change in splice reporter luminescence, either direction, cell-based, HEK293, spliceosome inhibition project, primary screen (AID 1101).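 Note: HEK293 cells carrying a splicing-competent luciferase reporter gene; test concentration not given here.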 As to conditions: HEK293 splicing luciferase reporter, 24 h, higher = more signal, called active from +8 up or from −8 down. A general note: Reporter assays use an easily measured gene product as a stand-in for the process of interest.

Assay [5] has as its target Fibroblast growth factor 10 (Homo sapiens) (UniProt O15520). The experiment in a line: compounds binding fibroblast growth factor 10 – biochemical, small-molecule microarray, 635 nm fluorescence, primary screen (AID 1102). As to conditions: FGF10 binding, fluorescence 635 nm, higher = more signal.
Assay [6] relates to glycogen synthase kinase-3 (GSK3A per assay name; protocol says GSK3B). In words: compounds binding glycogen synthase kinase-3 – biochemical, small-molecule microarray, 635 nm fluorescence, GSK3A, primary screen (AID 1103). Note: the record names both GSK3A and GSK3B. As to conditions: fluorescence 635 nm, higher = more signal.
For assay [7], the target named is Epidermal growth factor receptor (Homo sapiens) (UniProt P00533). In words: compounds binding epidermal growth factor receptor – biochemical, small-molecule microarray, 635 nm fluorescence, primary screen (AID 1104).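 Note: score merges 667 nm emission intensity with spot signal to noise over triplicate slides.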 As to conditions: EGFR binding, higher = more signal.
Epidermal growth factor receptor (Homo sapiens), sequence (P00533 whole entry, looked up): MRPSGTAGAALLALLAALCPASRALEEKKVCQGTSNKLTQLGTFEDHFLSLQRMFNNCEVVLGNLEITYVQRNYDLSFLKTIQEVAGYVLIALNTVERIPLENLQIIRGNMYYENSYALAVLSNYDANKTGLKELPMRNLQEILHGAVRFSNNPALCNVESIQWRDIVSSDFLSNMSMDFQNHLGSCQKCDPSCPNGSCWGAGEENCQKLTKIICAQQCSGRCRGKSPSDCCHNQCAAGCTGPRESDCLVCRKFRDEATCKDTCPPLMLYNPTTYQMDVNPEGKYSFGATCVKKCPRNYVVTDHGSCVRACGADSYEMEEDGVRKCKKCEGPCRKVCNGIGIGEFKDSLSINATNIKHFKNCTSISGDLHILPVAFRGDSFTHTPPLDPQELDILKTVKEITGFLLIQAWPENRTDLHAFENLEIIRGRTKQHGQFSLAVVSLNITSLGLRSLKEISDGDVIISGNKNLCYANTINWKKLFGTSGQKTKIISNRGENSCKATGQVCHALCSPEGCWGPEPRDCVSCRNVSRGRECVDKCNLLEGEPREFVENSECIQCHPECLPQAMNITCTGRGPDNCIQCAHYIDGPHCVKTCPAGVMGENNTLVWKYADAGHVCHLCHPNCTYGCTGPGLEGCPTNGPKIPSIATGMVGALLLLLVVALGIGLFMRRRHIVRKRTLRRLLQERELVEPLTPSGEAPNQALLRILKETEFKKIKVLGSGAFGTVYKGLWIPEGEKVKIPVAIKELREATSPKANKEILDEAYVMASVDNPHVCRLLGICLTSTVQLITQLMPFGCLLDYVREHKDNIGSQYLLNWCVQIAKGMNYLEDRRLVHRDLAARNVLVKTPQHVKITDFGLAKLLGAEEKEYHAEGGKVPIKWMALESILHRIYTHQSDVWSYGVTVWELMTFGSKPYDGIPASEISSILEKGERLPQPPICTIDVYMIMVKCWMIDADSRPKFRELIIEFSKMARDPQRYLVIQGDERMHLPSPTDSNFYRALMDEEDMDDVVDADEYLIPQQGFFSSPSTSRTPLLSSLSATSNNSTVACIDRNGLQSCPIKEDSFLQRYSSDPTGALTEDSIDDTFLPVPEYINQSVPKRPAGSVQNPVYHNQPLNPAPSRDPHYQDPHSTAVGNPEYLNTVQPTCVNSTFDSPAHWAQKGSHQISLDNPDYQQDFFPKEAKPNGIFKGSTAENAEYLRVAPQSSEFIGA
For assay [8], the target named is Follistatin-related protein 3 (Homo sapiens) (UniProt O95633). In words: compounds binding follistatin-related protein 3 – biochemical, small-molecule microarray, 635 nm fluorescence, primary screen (AID 1105).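 Note: score merges emission near 667 nm and signal to noise per printed spot across three slides.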 As to conditions: FSTL3 binding, higher = more signal.
Follistatin-related protein 3 (Homo sapiens), sequence (O95633 whole entry, looked up): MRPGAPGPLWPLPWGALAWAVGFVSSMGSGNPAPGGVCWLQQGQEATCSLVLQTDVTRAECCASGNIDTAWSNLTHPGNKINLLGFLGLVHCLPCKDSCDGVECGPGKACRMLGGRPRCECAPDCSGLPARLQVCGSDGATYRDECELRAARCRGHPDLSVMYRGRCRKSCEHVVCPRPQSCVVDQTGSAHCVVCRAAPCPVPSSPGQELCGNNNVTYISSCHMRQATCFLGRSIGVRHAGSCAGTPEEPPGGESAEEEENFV
The target of assay [9] is Dickkopf-related protein 1 (Homo sapiens) (UniProt O94907). The experiment in a line: small molecules binding DKK1 protein – biochemical, small-molecule microarray, 635 nm fluorescence scan, primary screen (AID 1106).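 Note: score merges emission near 667 nm with signal to noise over three replicate slides.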 Particulars: higher = more signal.
Dickkopf-related protein 1 (Homo sapiens), sequence (O94907 whole entry, looked up): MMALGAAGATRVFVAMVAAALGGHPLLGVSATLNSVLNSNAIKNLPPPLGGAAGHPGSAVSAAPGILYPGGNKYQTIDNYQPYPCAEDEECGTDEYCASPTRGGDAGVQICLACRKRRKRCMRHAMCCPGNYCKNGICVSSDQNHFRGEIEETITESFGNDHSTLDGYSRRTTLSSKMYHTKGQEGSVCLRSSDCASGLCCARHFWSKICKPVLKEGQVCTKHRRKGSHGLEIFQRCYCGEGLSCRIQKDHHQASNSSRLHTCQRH
Assay [10] relates to Inhibin beta A chain (activin A). The experiment in a line: small molecules binding activin A – biochemical, small-molecule microarray, 635 nm fluorescence scan, primary screen (AID 1107).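 Note: mouse activin A protein probed at 4.33 µg/mL on printed slides; score merges bound-protein fluorescence near 667 nm with spot signal-to-noise.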 As to conditions: INHBA, higher = more signal.
Assay [11] concerns Human papillomavirus type 1a protein E7 (residues 44-93). The experiment in a line: small molecules binding HPV E7 44-93 – biochemical, small-molecule microarray, residues 44-93, 635 nm fluorescence, primary screen (AID 1108).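 Note: E7 fragment applied at 1 µg/mL in TBST for 1 h at 4 C; score combines spot fluorescence with its signal to noise ratio.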 Particulars: fluorescence 635 nm, higher = more signal.
Assay [12] in a line: hepatitis C replication reporter changes, two-sided – Huh7 cells, luciferase reporter, HCV replication inhibitor project, primary screen (AID 1109).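 Note: huh7 hepatoma cells harbouring a luciferase neomycin HCV replicon reporter; luciferase luminescence as measure of HCV replicon replication; test concentration not given here.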 As to conditions: Huh7 HCV replicon luciferase reporter, 48 h; higher = more signal.
Assay [13] addresses Left-right determination factor 2 (Homo sapiens) (UniProt O00292). The experiment in a line: small molecules binding LEFTY2 protein – biochemical, small-molecule microarray, 635 nm fluorescence scan, primary screen (AID 1110). As to conditions: higher = more signal.
Assay [14] addresses Calmodulin-1 (Homo sapiens) (UniProt P0DP23). In words: small molecules binding calmodulin-1 with EGTA – biochemical, small-molecule microarray, Cy5-labelled CALM1, profiling panel (AID 1111).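 Note: labelled calmodulin applied in Tris saline Tween buffer holding calcium plus EGTA and DTT.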 Particulars: Cy5-CALM1 binding fluorescence, higher = more signal.
Assay [15] has the same target. The experiment in a line: small molecules binding Ca-loaded calmodulin-1 – biochemical, small-molecule microarray, Cy5-labelled CALM1, plus calcium, artefact control for SMM control-protein annotation, profiling panel (AID 1112).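 Note: score merges spot fluorescence with signal to noise from triplicate slides.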 Particulars: Cy5-CALM1 binding fluorescence, higher = more signal.
The nature of assay [16]: probe aWnt5a binding to arrayed compounds – biochemical, biotinylated probe, 635/667 nm fluorescence, primary screen (AID 1113).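 Note: score merges 667 nm fluorescence intensity with signal-to-noise per printed feature.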 Particulars: small-molecule microarray, higher = more signal.
Assay [17] can be described thus: probe aShh binding to arrayed compounds – biochemical, biotinylated probe, 635/667 nm fluorescence, primary screen (AID 1114).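 Note: probe is biotin-labelled aShh protein from a stem cell growth factor screen; measures binding of labelled protein to compounds printed on the slide; score merges feature fluorescence at 667 nm with signal-to-noise.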 As to conditions: small-molecule microarray, higher = more signal.
The nature of assay [18]: probe aNog binding to arrayed compounds – biochemical, biotinylated probe, 635/667 nm fluorescence, primary screen (AID 1115).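 Note: probe is biotinylated aNog protein used at 0.15 µg/mL for 1 h at 4 C; z-score combines 667 nm fluorescence of each spot with its signal to noise.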 As to conditions: small-molecule microarray, higher = more signal.
The target in assay [19] is Torsin-1A-interacting protein 1 (Homo sapiens) (UniProt Q5JTV8). The experiment in a line: compound microarray binding of lysate hLAP1 – cell lysate, small-molecule microarray, COS7 lysate, 635/667 nm fluorescence, primary screen (AID 1116). Particulars: 635 nm fluorescence, higher = more signal.
Torsin-1A-interacting protein 1 (Homo sapiens), sequence (Q5JTV8 whole entry, looked up): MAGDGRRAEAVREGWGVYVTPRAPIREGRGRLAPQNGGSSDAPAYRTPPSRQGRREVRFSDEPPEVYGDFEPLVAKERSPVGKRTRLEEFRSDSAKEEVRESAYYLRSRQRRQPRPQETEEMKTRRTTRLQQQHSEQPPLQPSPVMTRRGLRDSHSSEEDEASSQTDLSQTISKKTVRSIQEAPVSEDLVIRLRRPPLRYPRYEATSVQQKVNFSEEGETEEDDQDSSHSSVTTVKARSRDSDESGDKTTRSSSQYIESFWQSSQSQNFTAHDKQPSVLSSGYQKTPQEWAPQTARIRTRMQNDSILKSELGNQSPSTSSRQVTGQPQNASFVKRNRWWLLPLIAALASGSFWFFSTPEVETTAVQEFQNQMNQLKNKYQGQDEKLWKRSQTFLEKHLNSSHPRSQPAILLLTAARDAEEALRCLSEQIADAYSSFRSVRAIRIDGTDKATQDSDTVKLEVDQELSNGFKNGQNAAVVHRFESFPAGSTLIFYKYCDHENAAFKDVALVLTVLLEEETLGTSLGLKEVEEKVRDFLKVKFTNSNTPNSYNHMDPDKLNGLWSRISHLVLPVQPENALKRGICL
Assay [20] deals with Alpha-bungarotoxin (Bungarus multicinctus) (UniProt P60615). In words: compounds binding labelled alpha-BTX control protein – biochemical, small-molecule microarray, Alexa647 label, 635/667 nm fluorescence, artefact control for SMM control protein annotation, profiling panel (AID 1117). Particulars: alpha-BTX-A647 binding fluorescence, higher = more signal.
Alpha-bungarotoxin (Bungarus multicinctus), sequence (P60615 whole entry, looked up): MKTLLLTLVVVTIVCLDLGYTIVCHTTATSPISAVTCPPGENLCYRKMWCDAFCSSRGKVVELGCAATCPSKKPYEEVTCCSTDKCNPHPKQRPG

Fibroblast growth factor 10 (Homo sapiens), sequence (O15520 whole entry, looked up): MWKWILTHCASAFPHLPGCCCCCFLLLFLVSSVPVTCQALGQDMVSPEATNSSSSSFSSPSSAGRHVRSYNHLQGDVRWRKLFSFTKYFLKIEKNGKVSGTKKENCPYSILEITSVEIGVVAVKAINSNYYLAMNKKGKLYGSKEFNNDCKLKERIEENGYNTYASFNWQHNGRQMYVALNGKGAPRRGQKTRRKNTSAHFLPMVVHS
Left-right determination factor 2 (Homo sapiens), sequence (O00292 whole entry, looked up): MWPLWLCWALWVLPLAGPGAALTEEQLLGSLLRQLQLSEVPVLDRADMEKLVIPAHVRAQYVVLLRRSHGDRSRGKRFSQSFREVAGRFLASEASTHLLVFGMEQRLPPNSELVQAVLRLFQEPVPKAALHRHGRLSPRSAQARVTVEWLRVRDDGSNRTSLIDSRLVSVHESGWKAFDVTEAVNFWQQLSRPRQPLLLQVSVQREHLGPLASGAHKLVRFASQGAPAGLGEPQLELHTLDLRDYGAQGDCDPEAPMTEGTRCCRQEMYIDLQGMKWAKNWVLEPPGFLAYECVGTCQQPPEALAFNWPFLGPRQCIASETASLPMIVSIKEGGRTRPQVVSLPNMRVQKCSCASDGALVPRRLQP

On to `CC(C)[Si]1(C(C)C)OCc2cc(-c3ccc(-c4ccc(Cl)c(Cl)c4)o3)nc(CCc3ccccc3)c21`, for which the composite z-score is 0.508 in assay [1]; -0.0914 in [2]; -0.17 in assay [3]; 0.187 in [5]; -0.181 in [6]; -0.833 in assay [7]. Besides, the composite z-score was 0.169 in assay [8]; 0.32 in assay [9]; 0.536 in [10]; -0.655 in assay [11]; 0.198 in assay [13]; -0.307 in assay [14]. Also, the composite z-score in assay [15] was 0.688; in assay [16], -0.054; in [17], -0.601; in [18], 0.428; in assay [19], -0.395; in [20], -0.327. Besides, the z-score in [4] is -2.1 (inactive); in assay [12], -0.826.

With `Cc1ccccc1C(O)C1C=CC2C(=O)NC(=O)C2N1Nc1ccc(Cl)cc1Cl` (stereo not given), the composite z-score in [1] was 1.21; in assay [2], 0.629; in assay [3], 0.751; in [5] it was 0.904; in [6], 0.332; in assay [7], 0.207. For the same molecule, the composite z-score in assay [8] was 0.511; in assay [9] it was 0.0925; in assay [10], 1.18; in [11] it was -0.198; in assay [13], -0.345; in [14] it was 1.95. Besides, the composite z-score in assay [15] was 1.13; in [16], -0.0405; in assay [17], 0.0796; in assay [18], 0.879; in [19] it was 1.56; in assay [20], 0.0072. The z-score in assay [4] was 0.812 (inactive); in [12], -0.595.

On to `[N-]=[N+]=NCc1ccccc1C[C@]1(C(=O)N2CCOCC2)COC(c2ccc(OCCCO)cc2)=N1`, for which the composite z-score was 0.947 in [1]; 1.05 in assay [2]; 1.05 in assay [3]; 0.396 in [5]; 0.935 in assay [6]; -0.505 in assay [7]. For the same molecule, the composite z-score in assay [8] was 0.0724; in assay [9], -0.921; in assay [10], 0.983; in [11], 1.01; in [13], -0.305; in [14], 2.35. Further, the composite z-score is 0.822 in [15]; 0.168 in assay [16]; 0.0326 in assay [17]; 1.87 in [18]; 2.22 in assay [19]; 0.326 in assay [20]. For the same molecule, the z-score in [4] is -0.363 (inactive); in [12], -1.54.

With `COCCOC(=O)N1C(=O)[C@@]2(c3ccccc31)[C@H](c1ccccc1OCCO)N1[C@H](c3ccccc3)[C@H](c3ccccc3)OC(=O)[C@H]1[C@@H]2C(N)=O`, the composite z-score in [1] is 1.28; in assay [2], 0.701; in [3], 0.74; in [5], 1.2; in [6], 1.25; in assay [7], 0.888. Also, the composite z-score was determined as 1.43 in assay [8]; 1.16 in assay [9]; 0.186 in assay [10]; 1.19 in assay [11]; 0.574 in assay [13]; 1.93 in [14]. Moreover, the composite z-score in [15] came to 0.208; in assay [16], 0.0317; in assay [17], 0.0121; in [18] it was 0.389; in assay [19], 1.29; in assay [20], 1.14. Moreover, the z-score in assay [4] is -2.08 (inactive); in [12], -2.76.

Consider `C=C(/C(=C/C[C@@H](OC(C)=O)c1ccc(CO)o1)c1cc(C(=O)OC)ccc1OC)C(C)C`, for which the composite z-score was 0.12 in assay [1]; -0.22 in assay [2]; -0.256 in assay [3]; 1.02 in [5]; 0.469 in [6]; -0.132 in assay [7]. The composite z-score amounted to 0.347 in assay [8]; 0.251 in [9]; 0.995 in assay [10]; 0.443 in [11]; 0.192 in [13]; 0.189 in [14]. The composite z-score in [15] is -0.657; in assay [16], 0.0251; in [17], 0.216; in assay [18] it was 0.141; in [19], -0.144; in [20], -0.0861. Also, the z-score in assay [4] is 0.227 (inactive); in [12] it was -0.9.
